Whole data set: some 1,400 sequences, median “thermal melting temperature (Tm) of peptide-HLA complex” near 60, cut for the lowest 2% near 45. Shown is part of a subset that was picked to be rich in the lowest values.
B1: unnamed (peptide)
chain: VPNWHRDLV
B2: unnamed (peptide)
chain: KPMPSLPQL
B3: unnamed (peptide)
chain: VPRAILVDL
B4: unnamed (peptide)
chain: NPRQPLPASGL
B5: unnamed (peptide)
chain: SPRPPAEGF
B6: unnamed (peptide)
chain: RPNGTKVAVL
B7: unnamed (peptide)
chain: RPKTPPVVI
B8: unnamed (peptide)
chain: FPIPAAEVDRL
B9: unnamed (peptide)
chain: RPAANPIQFTL
B10: unnamed (peptide)
chain: IPRSITVLV
B11: unnamed (peptide)
chain: MPHVPITTL
B12: unnamed (peptide)
chain: LPQYRLISI
B13: unnamed (peptide)
chain: YPARYRPTAL
B14: unnamed (peptide)
chain: QPRLFTMDL
B15: unnamed (peptide)
chain: SPKSPTAAL
B16: unnamed (peptide)
chain: VPQESRFNL
B17: unnamed (peptide)
chain: LPRSINTDTL
B18: unnamed (peptide)
chain: KPKFILSVL
B19: unnamed (peptide)
chain: YPRPLLIAF
B20: unnamed (peptide)
chain: LPELKSTL
B21: unnamed (peptide)
chain: SPSFPRPSL
B22: unnamed (peptide)
chain: IPDVKGAVL
B23: unnamed (peptide)
chain: SPAPPLLHV
B24: unnamed (peptide)
chain: KPYAHILSV
B25: unnamed (peptide)
chain: SPAPRTAL
B26: unnamed (peptide)
chain: FPKNIFAEL
B27: unnamed (peptide)
chain: RPASGSPFQL
B28: unnamed (peptide)
chain: SPYPGLRLISL
B29: unnamed (peptide)
chain: MPYSNGRPAL
B30: unnamed (peptide)
chain: HPRSPNVLSV
B31: unnamed (peptide)
chain: AVDPNRAVPL
B32: unnamed (peptide)
chain: GPHVPFTVF
B33: unnamed (peptide)
chain: GPRSAQVAQSL
B34: unnamed (peptide)
chain: SPRALTQPLGL
B35: unnamed (peptide)
chain: RPTEGVQAL
B36: unnamed (peptide)
chain: VIAPVRAVL
B37: unnamed (peptide)
chain: VARPLSTAL
B38: unnamed (peptide)
chain: HPVVSSVPL
B39: unnamed (peptide)
chain: RPYGVGLLI
B40: unnamed (peptide)
chain: IPSIRNGIL
B41: unnamed (peptide)
chain: SPRTPVSPVKF
B42: unnamed (peptide)
chain: SPRAPVSPLKF
B43: unnamed (peptide)
chain: WPHPPGPFL
B44: unnamed (peptide)
chain: SPIYISRII
B45: unnamed (peptide)
chain: RPFERTITM
B46: unnamed (peptide)
chain: QPATPGLGM
B47: unnamed (peptide)
chain: APSGTRVVQVL
B48: unnamed (peptide)
chain: KPRPIIPML
B49: unnamed (peptide)
chain: IPTKKSQVF
B50: unnamed (peptide)
chain: YPFFRGVTI
B51: unnamed (peptide)
chain: HPRAPVLL
B52: unnamed (peptide)
chain: TPEEVRLPL
B53: unnamed (peptide)
chain: RPTGGVGAV
B54: unnamed (peptide)
chain: SPANLPAVL
B55: unnamed (peptide)
chain: FPRAPSTSDSV
B56: unnamed (peptide)
chain: TPLGTRSGL
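Note: lysates heated 10 min at 37–73 °C, complexes pulled down with pan-HLA I antibody, peptide signal by DIA-MS relative to 37 °C, Tm where half the complex is unfolded.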

What follows are sequences tested against HLA-B*07:02 (assay: thermal melting temperature (Tm) of peptide-HLA complex; higher = more thermostable pHLA complex). Conditions: C1R-B*07:02.
B1 gave a thermal melting temperature of 58.3 °C.
B2 was tested, and the thermal melting temperature was 44.9 °C.
For B3, the thermal melting temperature was 62.4 °C.
B4 gave a thermal melting temperature of 58.3 °C.
Sequence B5 has a thermal melting temperature of 55.8 °C.
Work on B6 yielded a thermal melting temperature of 60.1 °C.
In the case of B7, the thermal melting temperature is reported as 59.6 °C.
Sequence B8 has a thermal melting temperature of 62.2 °C.
B9 gave a thermal melting temperature of 59.8 °C.
With B10 the thermal melting temperature was 62.4 °C.
Work on B11 yielded a thermal melting temperature of 61.3 °C.
Work on B12 yielded a thermal melting temperature of 61.3 °C.
In the case of B13, the thermal melting temperature is reported as 58.2 °C.
With B14 the thermal melting temperature was 60.2 °C.
With B15 the thermal melting temperature was 60.1 °C.
Sequence B16 has a thermal melting temperature of 57.1 °C.
In the case of B17, the thermal melting temperature is reported as 58.5 °C.
Work on B18 yielded a thermal melting temperature of 62.7 °C.
B19 was tested, and the thermal melting temperature was 62 °C.
B20 was tested, and the thermal melting temperature was 60.8 °C.
For B21, the thermal melting temperature was 61.4 °C.
B22 was tested, and the thermal melting temperature was 58.7 °C.
B23 gave a thermal melting temperature of 60.8 °C.
Sequence B24 has a thermal melting temperature of 55.5 °C.
B25 was tested, and the thermal melting temperature was 57.4 °C.
Sequence B26 has a thermal melting temperature of 62.8 °C.
Work on B27 yielded a thermal melting temperature of 52.6 °C.
B28 was tested, and the thermal melting temperature was 62.1 °C.
Work on B29 yielded a thermal melting temperature of 58.2 °C.
Sequence B30 has a thermal melting temperature of 57.6 °C.
For B31, the thermal melting temperature was 60.5 °C.
B32 showed a thermal melting temperature of 62.3 °C.
For B33, the thermal melting temperature was 40.4 °C.
B34 showed a thermal melting temperature of 61.2 °C.
B35 gave a thermal melting temperature of 54.3 °C.
For B36, the thermal melting temperature was 59.2 °C.
In the case of B37, the thermal melting temperature is reported as 59.6 °C.
With B38 the thermal melting temperature was 57.8 °C.
B39 showed a thermal melting temperature of 59 °C.
Work on B40 yielded a thermal melting temperature of 62.8 °C.
Work on B41 yielded a thermal melting temperature of 59.3 °C.
B42 gave a thermal melting temperature of 59.5 °C.
In the case of B43, the thermal melting temperature is reported as 62.3 °C.
Work on B44 yielded a thermal melting temperature of 58.8 °C.
B45 gave a thermal melting temperature of 56.5 °C.
B46 gave a thermal melting temperature of 57 °C.
B47 showed a thermal melting temperature of 41.4 °C.
In the case of B48, the thermal melting temperature is reported as 60.7 °C.
B49 gave a thermal melting temperature of 58.9 °C.
In the case of B50, the thermal melting temperature is reported as 61.8 °C.
For B51, the thermal melting temperature was 59.5 °C.
B52 gave a thermal melting temperature of 62.1 °C.
Work on B53 yielded a thermal melting temperature of 54.3 °C.
In the case of B54, the thermal melting temperature is reported as 62.6 °C.
For B55, the thermal melting temperature was 57.1 °C.
B56 gave a thermal melting temperature of 55.6 °C.

From the supplement of paper PMC7726561
